From PubChem
FMDV antiviral: High Throughput Screening for Foot and Mouth Disease Virus Antivirals | FMDV antiviral cell-based qHTS | Potency, µM (series often up to 57.9 µM), inactives show at the highest dose activity change, negative = inhibition, hits mostly inhibitors | actives 1.2% (n = 410,000); calls by dose curve; tested in HEK293T cells; further: read-out not given here; potency means the concentration at half of the fitted maximal effect; nearly all actives have a fitted effect of over 45% in size
VACV mCherry inh: qHTS for Stage-Specific Inhibitors of Vaccinia Orthopoxvirus: mCherry Reporter Primary qHTS | actives 0.63% (n = 310,000) | Vaccinia virus mCherry reporter infection, fluorescence | AID 720579, 2013 | Potency, µM (top dose mostly 36.5 µM), for inactives: top-dose activity change, negative = inhibition, actives largely listed as inhibitors; calls by dose curve; tested in A549 cells; further: potency means the concentration at half of the fitted maximal effect; nearly all actives have a fitted effect of over 35% in size
MARV entry inh: qHTS for inhibitors of binding or entry into cells for Marburg Virus; Marburg virus pseudotyped entry inhibition, cell reporter; Potency, µM (series often up to 37.8 µM), without a hit: top-dose activity change, negative = inhibition, usual class: inhibitors; actives 1.8% (n = 300,000); AID 540276, 2011; calls by dose curve; tested in HEK293 cells; further: potency means the concentration at half of the fitted maximal effect
HCMV inh: qHTS Assay for inhibitors of the human cytomegalovirus (HCMV) | HFF cells, HCMV-luciferase reporter, 72 h; stronger effect = lower value | activity change, negative = inhibition, % at 57.5 µM | actives 4.5% (n = 410,000); in the data active means activity change below about -60%; inconclusive means no clear call, values can overlap the other calls; inactive means above about -39%
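Screen run at 2 compound doses on HFFs infected with reporter HCMV, MOI 1 PFU/cell. Luciferase activity from cell lysates at 72 h post infection gave inhibition relative to buffer-only and Salinomycin wells.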
Vaccinia Venus: qHTS for Stage-Specific Inhibitors of Vaccinia Orthopoxvirus: Venus Reporter Primary qHTS. actives 0.46% (n = 330,000). Vaccinia virus Venus reporter expression, fluorescence. Potency, µM (doses to about 36.5 µM), for the others: at the top dose activity change, negative = inhibition, usual class: inhibitors; calls by dose curve; tested in A549 cells; further: potency means the concentration at half of the fitted maximal effect; nearly all actives have a fitted effect of over 30% in size
LASV entry inh: qHTS for Inhibitors of binding or entry into cells for Lassa Virus; actives 1.2% (n = 300,000); Potency, µM (titrated, usually from 37.9 µM), for inactives: at the top dose activity change, negative = inhibition, usual class: inhibitors; AID 540256, 2011; Lassa virus pseudotype entry inhibition, cell reporter; calls by dose curve; tested in HEK293 cells; further: potency means the concentration at half of the fitted maximal effect; nearly all actives have a fitted effect of over 50% in size
The depositor's hits bear a star; [ ] = another dose, or the depositor's remark. Compounds with a hit are over-represented: about 6.5% of the library has one in this group of screens. On the % scale 0 is the no-effect control and ±100 the full control effect.

How did CC1=C2[C@H](O)[C@H]([C@@H](C)C(=O)NCCC(C)C)CC[C@@]2(C)C=CC1=O do in these assays?
MARV entry inh: 23%[14.2 µM]

How did Cc1c(CCNS(=O)(=O)c2ccccc2)sc2nc(-c3ccc(Cl)cc3)nn12 do in these assays?
FMDV antiviral: -27%; VACV mCherry inh: inconclusive; HCMV inh: -75*; Vaccinia Venus: inconclusive; LASV entry inh: inconclusive

Results for Cc1cc(C2=NNC(=NC3CC3)SC2)c(C)n1-c1ccccc1F ?
FMDV antiviral: 0.01µM*; MARV entry inh: 0.13µM*; HCMV inh: -97*; LASV entry inh: 0.13µM*

Results for CCOc1ccc(S(=O)(=O)N(C(C)=O)c2ccc3oc(C)c(C(=O)OC)c3c2)cc1 ?
FMDV antiviral: inconclusive; VACV mCherry inh: inconclusive; MARV entry inh: inconclusive; HCMV inh: -62*; Vaccinia Venus: inconclusive; LASV entry inh: inconclusive

How did O=C(c1cc(-c2ccccc2)nc2ccccc12)N1CCCc2ccccc21 do in these assays?
FMDV antiviral: -7%; VACV mCherry inh: -9%; MARV entry inh: inconclusive; HCMV inh: -63*; Vaccinia Venus: -12%; LASV entry inh: -11%

How did CC(=O)O[C@@H]1C[C@@]2(C)C(c3ccoc3)C[C@H]3O[C@]32[C@]2(C)C(=O)C(O)=C3C(C)(C)C(=O)C=C[C@]3(C)C12 (stereo not given in full) do in these assays?
FMDV antiviral: 25µM*

Results for COc1cc(OC)cc(-c2nc3ccccc3c(=O)n2OC(=O)c2ccccc2C)c1 ?
FMDV antiviral: -26%; VACV mCherry inh: -19%; MARV entry inh: inconclusive; HCMV inh: -34; Vaccinia Venus: inconclusive; LASV entry inh: 11µM*

Results for N/C(=N\N=C\c1ccc(O)c(O)c1)c1nonc1N ?
FMDV antiviral: 19%; HCMV inh: 33

Results for Cc1ccc2c(/C=C/c3ccc(N(C)C)cc3)ccnc2c1C ?
VACV mCherry inh: -7%; Vaccinia Venus: -1%

How did COc1ccc(S(=O)(=O)N2CCOCC2)cc1NC(=O)Cc1sc(C)nc1-c1ccc(F)cc1 do in these assays?
FMDV antiviral: -13%; VACV mCherry inh: -19%; MARV entry inh: 19%; HCMV inh: -23; Vaccinia Venus: -12%; LASV entry inh: inconclusive

Results for O=C(CSc1nc2ccccc2n1CCc1ccccc1)N1CCOCC1 ?
FMDV antiviral: -3%; VACV mCherry inh: inactive; MARV entry inh: -5%; HCMV inh: -68*; Vaccinia Venus: 1%; LASV entry inh: -2%

Results for O=C1Cc2ccccc2C1=C1C=c2ccccc2=C1 ?
VACV mCherry inh: -14%; Vaccinia Venus: 14%

Results for CC(OC(=O)c1ccccc1OCC(=O)Nc1ccc(Br)cc1)C(=O)NC1CCCC1 (stereo not given) ?
VACV mCherry inh: inactive; Vaccinia Venus: -7%

How did COC(=O)CS(=O)(=O)c1nnc([C@H](Cc2ccccc2)NC(=O)OC(C)(C)C)o1 do in these assays?
FMDV antiviral: 32µM*; VACV mCherry inh: -23%; MARV entry inh: inconclusive; HCMV inh: 79; Vaccinia Venus: 3%; LASV entry inh: inconclusive

Results for CC(C)ON(C(C(=O)NO)C(C)C)S(=O)(=O)c1ccc(-c2ccccc2)cc1 (stereo not given) ?
FMDV antiviral: -12%

Results for O=C(Nc1cccc2cccnc12)c1csc([C@@H]2O[C@H](CO)[C@H](O)[C@H](O)[C@H]2O)n1 ?
FMDV antiviral: -12%; VACV mCherry inh: 14%; HCMV inh: -99*; Vaccinia Venus: 5%

Results for CSc1ccc(CNC(=O)C(C)n2nc(C)c3c(C)n(-c4ccccc4)nc3c2=O)cc1 (stereo not given) ?
FMDV antiviral: -23%; VACV mCherry inh: -9%; MARV entry inh: inconclusive; HCMV inh: -62*; Vaccinia Venus: -13%; LASV entry inh: inconclusive

How did CCC(=O)N1CCc2cc(Br)cc(S(=O)(=O)CCC(=O)N3CCN(c4ccccc4OC)CC3)c21 do in these assays?
FMDV antiviral: 0%; VACV mCherry inh: -14%; MARV entry inh: -1%[46.1 µM]; HCMV inh: 4; Vaccinia Venus: -9%; LASV entry inh: 21%[46.1 µM]

Results for CN(C)C(=O)c1ccc(NC(=O)c2cccc(S(=O)(=O)N3CCN(Cc4ccccc4)CC3)c2)cc1 ?
FMDV antiviral: inconclusive; HCMV inh: 18

Results for O=C(NC1CCCCC1)c1cc2c(cc1Cl)N1CCCCCC1=NS2(=O)=O ?
FMDV antiviral: 8%; VACV mCherry inh: -8%; MARV entry inh: 15%[46.1 µM]; HCMV inh: -97*; Vaccinia Venus: -3%; LASV entry inh: -14%

What do the screens show for `CC(C)(C)NC(=O)C(c1ccc(-c2ccccc2)cc1)N(C[C@H]1CC[C@@H]([C@@H]2CC[C@H](CO)O2)O1)C(=O)c1ccc2ccccc2c1` (stereo not given in full)?
FMDV antiviral: 0%; VACV mCherry inh: -7%; HCMV inh: -100*; Vaccinia Venus: -10%

What do the screens show for `COc1ccc(CCNC(=O)/C(C#N)=C/c2cccc(OCc3ccccc3)c2)cc1OC`?
FMDV antiviral: 28µM*; VACV mCherry inh: -13%; MARV entry inh: inconclusive; HCMV inh: 28; Vaccinia Venus: -22%; LASV entry inh: -19%

How did Cc1ncc2c(c1CNS(=O)(=O)c1cccs1)CCN(C(=O)/C=C/c1cc(F)cc(F)c1)C2 do in these assays?
FMDV antiviral: -5%; VACV mCherry inh: -20%; Vaccinia Venus: -12%

How did O=C(Nc1cccc(-c2nc3ccccc3o2)c1)C(F)(F)F do in these assays?
FMDV antiviral: 32µM*; VACV mCherry inh: inconclusive; HCMV inh: -103*; Vaccinia Venus: -19%; LASV entry inh: 9%[46.1 µM]

What do the screens show for `O=C(CSc1nc2ccccc2n1CC(=O)N1CCOCC1)N1CCCC1`?
FMDV antiviral: -21%; VACV mCherry inh: -7%; MARV entry inh: inconclusive; HCMV inh: 1; Vaccinia Venus: -3%; LASV entry inh: -17%

How did Cc1cccc(-c2noc(-c3ccc(N4CCOCC4)c([N+](=O)[O-])c3)n2)c1 do in these assays?
FMDV antiviral: 1%; VACV mCherry inh: -13%; MARV entry inh: inconclusive; HCMV inh: -23; Vaccinia Venus: 1%; LASV entry inh: 3%[46.1 µM]

Results for O=C(Nc1nc2ccccc2[nH]1)c1cc(F)cc(F)c1 ?
FMDV antiviral: 18%; VACV mCherry inh: -12%; MARV entry inh: inconclusive; HCMV inh: 10; Vaccinia Venus: -3%; LASV entry inh: 9%[46.1 µM]

What do the screens show for `COc1ccc(-c2nc(-c3cccs3)no2)cc1`?
FMDV antiviral: 7.1µM*; VACV mCherry inh: -12%; MARV entry inh: inconclusive; HCMV inh: -35; Vaccinia Venus: -18%; LASV entry inh: 1.8µM*
